# Experimental data taken from the supplement of paper PMC7530171.
# Counter-ions that a name gives are not always drawn. ± gives the standard deviation.
# Tested on: THP-1
# Assay: THP-1 cell loss relative to DMSO control; higher = more host cell loss (toxicity); extreme values may be limits of the assay
# Settings: 10 µM; 4 days; infection: M. tuberculosis H37Rv
# Protocol: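 OICR kinase inhibitor library screened in duplicate at 10 uM against M. tuberculosis-infected THP-1 macrophages, 4 days at 37 C. THP-1 cell loss (cytotoxicity or loss of adherence) was quantified from Hoechst-stained nuclei counts by high-content imaging and normalised to the 1% DMSO control; 100 = complete loss of host cells.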
row,Structure (SMILES),THP-1 cell loss
1,CCc1cc(Nc2nccc(-c3c(-c4ccc(OC)c(C(=O)Nc5c(F)cccc5F)c4)nc4ccccn34)n2)c(OC)cc1N1CCC(N2CCN(S(C)(=O)=O)CC2)CC1,10.9 ± 13%
2,Cc1ccccc1-n1c(Cn2nc(-c3cccc(O)c3)c3c(N)ncnc32)nc2cccc(C)c2c1=O,43.9 ± 23%
3,COc1ccc(OC)c2c(=S)c3ccccc3[nH]c12,9.79 ± 3.8%
4,COc1ccc(-c2cc3nccn3c(Nc3ncccc3C(N)=O)n2)cc1OC [BAY 61-3606 hydrochloride],100%
5,O=C1NC(=O)c2c1c(-c1ccccc1)cc1[nH]c3ccc(O)cc3c21,77.75 ± 0.7%
6,CC1=C(C(=O)Nc2cc3cn[nH]c3cc2F)C(c2ccc(C(F)(F)F)cc2)CC(=O)N1 (configuration not stated),0%
7,COc1cc2ncnc(-n3nc(-c4ccccn4)nc3N)c2cc1OC,67 ± 15%
8,COc1ccc(-c2ccc3ncc4c(c3c2)n(-c2ccc(N3CCNCC3)c(C(F)(F)F)c2)c(=O)n4C)cn1,100%
9,COc1ccc(S(=O)(=O)N(C(C)=O)c2ccccc2/C=C/c2cc[n+]([O-])cc2)cc1,51.3 ± 4.4%
10,CS(=O)(=O)CCNCc1ccc(-c2ccc3ncnc(Nc4ccc(OCc5cccc(F)c5)c(Cl)c4)c3c2)o1 [Lapatinib ditosylate],100%
11,COc1cccc2cc(-c3nc([C@H]4CC[C@H](C(=O)O)CC4)n4ncnc(N)c34)[nH]c12 [OSI-027 hydrochloride],51.2 ± 4.5%
12,CC(=O)Nc1cccc(-n2c(=O)n(C3CC3)c(=O)c3c(Nc4ccc(I)cc4F)n(C)c(=O)c(C)c32)c1,100%
13,Cc1cc(I)ccc1Nc1c(C(=O)NOCC2CC2)cc(F)c(F)c1F,100%
14,CCCS(=O)(=O)Nc1ccc(F)c(C(=O)c2c[nH]c3ncc(Cl)cc23)c1F,11.5 ± 14%
15,c1cc(-c2cnn3cc(-c4ccc(OCCN5CCCCC5)cc4)cnc23)ccn1 [Dorsomorphin dihydrochloride],100%
16,Cc1cccc(-c2[nH]c(C(C)(C)C)nc2-c2ccc3c(c2)OCO3)n1,74 ± 1.8%
17,N#CC(=C(/N)Sc1ccccc1N)/C(C#N)=C(/N)Sc1ccccc1N,39.2 ± 23%
18,O=C1Cc2c([nH]c3ccc([N+](=O)[O-])cc23)-c2ccccc2N1 [Alsterpaullone],100%
19,O=C(NCCCNc1nc(Nc2cccc(NC(=O)N3CCCC3)c2)ncc1I)c1cccs1,100%

row,Structure (SMILES),THP-1 cell loss
1,CN(C)Cc1cccc(N=C(c2ccccc2)c2c(O)[nH]c3cc(C(=O)N(C)C)ccc23)c1,23.9 ± 0.5%
2,Cc1cc(Nc2cc(CN3CCOCC3)c3nc(C)c(Cc4ccc(Cl)cc4F)n3n2)n[nH]1,100%
3,COc1cc2nccc(Oc3ccc(NC(=O)Nc4cc(C)on4)c(Cl)c3)c2cc1OC,27.4 ± 5%
4,Nc1ncnc2nc(-c3ccc(N4CCOCC4)nc3)cc(-c3cccc(Br)c3)c12 [ABT-702 dihydrochloride],24.4 ± 13%
5,Cc1cc(C(=O)Nc2cc(Nc3ccc4c(/C=C/c5ccccn5)n[nH]c4c3)ccc2F)n(C)n1,54.6 ± 11%
6,Nc1nc(Nc2ccc(S(N)(=O)=O)cc2)nn1C(=O)c1c(F)cccc1F,100%
7,O=C(C=Cc1ccccc1)NC(NC(=S)Nc1ccc(Cl)cc1)C(Cl)(Cl)Cl (configuration not stated),63.6 ± 52%
8,N#CC(c1ccnc(NCCc2cccnc2)n1)c1nc2ccccc2s1 (configuration not stated),100%
9,CC(C)(C)n1nc(-c2cccc3ccccc23)c2c(N)ncnc21 [1-Naphthyl PP1],13.6 ± 19%
10,Nc1cc(N)c(N)cc1N [FAK Inhibitor 14],11.9 ± 4%
11,O=C(NC1CCNCC1)c1n[nH]cc1NC(=O)c1c(Cl)cccc1Cl,90.2 ± 14%
12,CCc1nc(-c2cccc(C)c2)c(-c2ccnc(NC(=O)c3ccccc3)c2)s1,23.2 ± 2.1%
13,O=C(NC(NC(=S)Nc1ccc(F)c([N+](=O)[O-])c1)C(Cl)(Cl)Cl)C(c1ccccc1)c1ccccc1 (configuration not stated),100%
14,O=S(=O)(c1cccc2c(Cl)cccc12)N1CCCNCC1 [ML 9 hydrochloride],31.1 ± 21%
15,Nc1[nH]nc2nc3ccccc3nc12,3.97 ± 5.6%
16,O=C(NOCC1CC1)c1ccc(F)c(F)c1Nc1ccc(I)cc1Cl,100%
17,Cc1ncc(-c2ccnc(Nc3ccc(S(C)(=O)=O)cc3)n2)n1C(C)C,100%
18,Cc1cc(C(=O)NOCCO)c(Nc2ccc(I)cc2F)n(C)c1=O,100%
